# Source: PubChem
# Hits are enriched below; roughly 3.7% of the tested compounds scored in any of these assays.
# GLP-1R agonist – GLP-1 receptor (human) agonism; P43220; actives 0.007% (n = 380,000); HEK293 GLP-1R CRE-luciferase, luminescence, 4-6 h; cells express a hypersensitive GLP-1R form; Potency, µM (top dose mostly 45.6 µM), actives largely listed as activators
# Target sequence (P43220 whole entry, looked up): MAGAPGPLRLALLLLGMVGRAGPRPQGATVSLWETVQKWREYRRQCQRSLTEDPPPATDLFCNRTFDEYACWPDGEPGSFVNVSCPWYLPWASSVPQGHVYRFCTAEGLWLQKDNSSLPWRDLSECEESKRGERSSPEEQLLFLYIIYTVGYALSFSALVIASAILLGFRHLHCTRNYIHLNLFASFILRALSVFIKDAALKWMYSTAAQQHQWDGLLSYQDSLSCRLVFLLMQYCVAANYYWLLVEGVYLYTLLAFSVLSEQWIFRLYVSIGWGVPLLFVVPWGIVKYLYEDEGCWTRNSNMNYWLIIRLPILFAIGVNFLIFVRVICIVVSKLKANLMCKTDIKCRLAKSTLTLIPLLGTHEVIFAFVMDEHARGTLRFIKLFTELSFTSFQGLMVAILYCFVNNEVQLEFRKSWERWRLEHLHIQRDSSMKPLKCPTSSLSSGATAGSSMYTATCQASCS
# HepG2 viability – counter-screen for TGF-b inhibitors: cytotoxicity in HepG2 cells; actives 0.76% (n = 410,000); Potency, µM (series often up to 46.1 µM), usual class: cytotoxic; AID 588856; HepG2 CAGA-GFP viability, ATP luminescence, 18 h
#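 CellTiter-Glo luminescence gave cytotoxicity after 18 hours at 37 degrees C. The cells were HepG2 CAGA-GFP in 1% FBS DMEM, stimulated with 500 pg/mL TGF-beta after compound addition. %Activity was normalised to no-cell wells (complete cell-killing) and DMSO (no toxicity), and curves were fitted and classified.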
# GLP1R inv ag – inverse agonists of human GLP-1 receptor; HEK293 GLP-1R CRE-luciferase, luminescence, 24 h; GLP-1R form is constitutively active; Potency, µM (doses to about 38.3 µM), most hits filed as inhibitors; actives 1.6% (n = 410,000); note: nearly all actives have a fitted effect of over 55% in size
#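 Inverse agonists were sought by their lowering of basal cAMP reporter luciferase output in HEK293 cells stably carrying constitutively active human GLP-1R, after 24 h compound treatment.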
# ATXN2 expr inh – reduces ATXN2 reporter expression in HEK-293 cells; HEK-293 ATXN2-luciferase reporter, luminescence, 24 h; Potency, µM (doses to about 57 µM), hits mostly inhibitors; actives 0.72% (n = 360,000); note: nearly all actives have a fitted effect of over 55% in size
#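 qHTS (up to 57 uM final) was run with 24 h compound exposure of reporter cells at 37 °C. Each well was multiplexed: SteadyGlo luminescence measured ATXN2-luciferase expression after a fluorogenic Gly-Phe-AFC viability readout (25 uM final).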
# S2 tox – viability counter-screen for ATXN expression inhibitors; S2 cells (HEK-293 line with an ATXN2-luciferase reporter) viability, CellTiter-Fluor protease fluorescence, 24 h; Potency, µM (top dose mostly 56.7 µM), usual class: cytotoxic; actives 0.49% (n = 400,000); AID 651635; note: nearly all actives have a fitted effect of over 40% in size
# TGFb inhibitor – inhibitors of TGF-b signaling; HepG2 CAGA-GFP TGF-b/SMAD3 reporter, GFP fluorescence, 18 h; TGF-beta stimulated, 500 pg/mL final; Potency, µM (highest dose often 46.1 µM), hits mostly inhibitors; actives 1.2% (n = 410,000); note: nearly all actives have a fitted effect of over 65% in size
#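 Using HEPG2 CAGA-GFP reporter cells at 1000 cells/well, we pinned test compounds, stimulated with recombinant TGF-beta (500 pg/mL final) and measured total well GFP after 18 h.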
# Hits are given with their value; n = inactive; u = inconclusive; x = no result shown; ! = a repeat was not active; [ ] = remark or other dose. Calls come from the whole dose curve; as a rule, active = well fitted curve in the direction sought with a large enough effect; inconclusive = small, poorly fitted or top-dose-only effect, or another doubt; inactive = no such curve, though single readings can be large; an effect the other way counts as inactive or inconclusive.
SMILES,GLP-1R agonist,HepG2 viability,GLP1R inv ag,ATXN2 expr inh,S2 tox,TGFb inhibitor
CSc1ccc2cc(CNCc3ccccc3F)c(N3CCCC(CO)C3)nc2c1 (stereo not drawn),x,x,x,x,n,x
COc1cc(NS(C)(=O)=O)ccc1Nc1c2ccccc2nc2ccccc12,n,n,u,0.25µM,u,u
C[C@]12CC[C@@H]3c4ccc(O)cc4CC[C@H]3[C@@H]1C[C@H](O)C2O (stereo partly drawn),n,x,x,x,x,x
O=C(Cc1ccc(Br)cc1)Nc1ccccc1Sc1ccccc1,n,n,10µM,n,n,n
COc1ccc(C2/C=C\CN(C(=O)C3CCCC3)[C@H](Cc3ccccc3)C(=O)N2Cc2ccc(F)cc2)cc1 (stereo partly drawn),n,n,4.47µM,n,n,u
COc1ccc(N(CC(=O)NC(C)c2ccccc2)S(=O)(=O)c2c(C)noc2C)cc1 (stereo not drawn),n,n,8.9µM!,n,n,n
COc1ccc(-c2c[n+](CC(=O)OC3CC(C)CCC3C(C)C)c3n2CCC3)cc1 (stereo not drawn),n,n,u,u,u,20µM
CCN1/C(=C\C(=S)Nc2ccccc2)Sc2ccccc21,n,n,u,n,u,11µM
N#Cc1cc2nc(O)c(O)nc2cc1[N+](=O)[O-],n,n,n,n,n,n
CC(=O)/C(=C(/O)c1ccccc1)c1nc2ccccc2[nH]1,n,n,n[7.66 µM],n,n,n
CS(=O)(=O)c1ncc(N(Cc2ccccc2)Cc2ccco2)c(C(=O)Nc2cccc(C(F)(F)F)c2)n1,x,n,u,n,n,n
Cc1nc(CN2CCN(C(=O)CC3(c4ccccc4Cl)CC(=O)N(C)C3=O)CC2)cs1 (stereo not drawn),x,x,x,x,n,x
CCCCNC1=CC(=O)C(NCCCC)=CC1=O,n,n,n,n,u,n
O=C(c1cccs1)N(Cc1cccnc1)c1nc2c(Cl)cccc2s1,x,n,n,x,x,18µM
C=C(C)CSc1nc2sc3c(c2c(=O)n1Cc1ccccc1)CC(C)(CC)OC3 (stereo not drawn),x,n,u,x,x,n
Cc1ccnc(Nc2nc(-c3ccc(O)cc3O)cs2)c1,n,11.2µM,u,n,u,11.2µM
CC(C)N1CCC2(CC1)N=C(c1ccc3c(c1)OCO3)CC(c1cc(Cl)ccc1O)N2 (stereo not drawn),n,11µM,11µM,u,u,u
O=C(N/C(=C/C=C/c1ccccc1)C(=O)N1CCCCC1)c1ccc([N+](=O)[O-])cc1,n,n,u,n,1.5µM,u
COc1cc(=O)n2c(c1C(=O)N(C)Cc1ccsc1)CCN(Cc1cnn(C)c1C)CC2,x,x,x,x,n,x
CCCN(C(=O)Cn1cnc2sc(C)c(S(=O)(=O)N3CCN(c4ncccn4)CC3)c2c1=O)c1cccc(C)c1,n,n,n,n,n,n
CCOC(=O)c1ccc(N2C(=O)c3[nH]nc(-c4ccc(C)cc4)c3C2c2cccc(F)c2)cc1 (stereo not drawn),n,11µM,10µM,u,u,u
Nc1ncnc(Sc2ncccn2)c1[N+](=O)[O-],n,11µM,u,u,24µM,10µM
Cc1cc(C(=O)NCCCC(=O)O)c(C)o1,n,n,n,x,x,n
CCOC(=O)c1oc2ccc(Br)cc2c1NC(=O)CN1CCN(C)CC1,10µM,n,8.91µM,n,n,n
Cc1noc(C)c1COC(=O)CCN1c2ccccc2Sc2ccccc21,n,n,4.5µM,n,n,n
SMILES,GLP-1R agonist,HepG2 viability,GLP1R inv ag,ATXN2 expr inh,S2 tox,TGFb inhibitor
O=C(O)CSc1nnc(-c2ccc(O)cc2)o1,n,n,n,n,n,n
O=C(Cn1cc(SCc2ccc(F)cc2)c2ccccc21)N1CCCC1,x,n,u,x,x,u
CC1Cc2ccccc2N1S(=O)(=O)c1cccc(C(=O)NCc2ccccn2)c1 (stereo not drawn),n,20µM,u,x,n,u
Cc1ccsc1C(=O)N/N=C/c1ccc2c(c1)OCO2,n,5.6µM,u,n,n,n
COc1cc(CNCCO)ccc1OCCc1ccccc1,n,n,1µM,n,n,n
CNC(=O)Nc1ccc(-c2nc(N3CC4CCC(C3)O4)c3cnn(C4CCC5(CC4)OCCO5)c3n2)cc1,x,x,x,n,x,x
COc1ccc2c(c1)CCc1cnc(-n3ncc(C(=O)N(C)CCc4ccccn4)c3C)nc1-2,x,x,x,x,n,x
COc1cccc(O)c1CN1CCC(C(=O)Nc2ccc(Oc3cccnc3)cc2)CC1,n,n,u,n,n,n
COc1ccc(-c2cc(=O)c3c(O)cc(O)cc3o2)cc1,n,n,n,n,n,10µM
CCOc1ccc(C(=O)C(C)OC(=O)C2CCN(c3ccc(C(F)(F)F)cn3)CC2)cc1 (stereo not drawn),n,n,8.9µM,n,u,n
COc1cc(OC)nc(Oc2ccccc2C(=O)Oc2ccc(C)cc2)n1,n,n,u,n,n,n
CCCN(CCC)C(=O)c1oc2ccccc2c1NC(=O)Cc1cccc(OC)c1,n,n,7.94µM,n,n,n
O=C(Oc1cccc2cccnc12)c1ccc(Br)o1,n,n,n,n,n,n
CCn1c(=O)c2cc(C(=O)N3CCN(c4cccc(OC)c4)CC3)sc2c2ccccc21,x,n,u,x,x,u
CCC1CCCCN1CCCNC(=O)c1ccc2c(c1)N(Cc1ccccc1)C(=O)c1ccccc1S2(=O)=O (stereo not drawn),x,n,u,x,x,x
O=C(NCCc1ccc(Cl)cc1)C1CCN(S(=O)(=O)c2ccc3[nH]ccc3c2)CC1,x,n,u,n,n,n
O=C1C(Cl)=C(N2CCC(C(=O)O)CC2)C(=O)c2ccccc21,n,n,n,25µM,n,u
Cc1cc(=O)n2nc(N(C)CC(=O)NCc3cccc(Br)c3)sc2n1,x,n,n,n,n,n
CN(C)c1ccc(-c2nc3ncc(Cl)c(N4CCN(CC(=O)Nc5nccs5)CC4)c3[nH]2)cc1,x,x,x,n,x,x
CC#C[C@]1(O)CC[C@H]2[C@@H]3CCC4=CC(=O)CCC4=C3[C@@H](c3ccc(N(C)C)cc3)C[C@@]21C,n,n,u,15.3µM!,n,n
CC[n+]1c(/C=C/c2ccc(N(C)C)cc2)ccc2ccccc21,n,n,u,u,x,3.55µM
CC(C)(CNC(=O)c1sc2cc(Cl)ccc2c1Cl)N1CCOCC1,n,n,10µM,n,u,n
CCOC(=O)C1=C(c2ccccc2)N=c2s/c(=C\c3ccc(O)cc3)c(=O)n2C1c1cccs1 (stereo not drawn),n,n,n,28µM,u,u
